Experimental data as given in PubChem BioAssay.
Results with a measured potency or affinity are listed apart. Activity calls are given as the source filed them. Cut-off not given; nearly all actives show IC50 up to about 0.91 µM.

Each molecule was assayed against Calcium-dependent protein kinase 4 (Plasmodium falciparum (isolate 3D7)) (UniProt Q8IBS5) (assay: PfCDPK4 kinase inhibitors, biochemical, TCAMS library (AID 1159588)). Conditions: recombinant PfCDPK4, Kinase-Glo ATP depletion luminescence.
Chain of Calcium-dependent protein kinase 4 (Plasmodium falciparum (isolate 3D7)) (Q8IBS5 whole entry, looked up): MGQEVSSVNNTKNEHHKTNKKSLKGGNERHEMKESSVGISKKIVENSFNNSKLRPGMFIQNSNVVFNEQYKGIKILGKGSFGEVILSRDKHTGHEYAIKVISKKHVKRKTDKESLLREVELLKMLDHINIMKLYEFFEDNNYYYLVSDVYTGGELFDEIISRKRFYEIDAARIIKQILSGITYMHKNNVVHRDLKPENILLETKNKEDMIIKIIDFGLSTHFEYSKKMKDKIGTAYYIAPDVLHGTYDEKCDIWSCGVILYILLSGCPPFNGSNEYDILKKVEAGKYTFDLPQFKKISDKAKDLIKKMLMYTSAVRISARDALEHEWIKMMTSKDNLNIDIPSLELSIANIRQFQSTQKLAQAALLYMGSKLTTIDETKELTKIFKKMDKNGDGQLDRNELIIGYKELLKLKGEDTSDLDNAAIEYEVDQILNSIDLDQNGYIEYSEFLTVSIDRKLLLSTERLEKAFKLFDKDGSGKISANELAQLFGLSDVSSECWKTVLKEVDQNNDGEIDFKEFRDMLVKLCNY

outcome, inactive:
Cc1cc(N2CCN(C3CCCCC3)CC2)nc2cccc(O)c12, CC(C)C[C@H](NC(=O)[C@H](Cc1ccccc1)NC(=O)CCN1C(=O)COc2ccc(C(=O)O)cc21)C(=O)NC(CC1CCCCC1)C(O)CC(=O)NCCCn1ccnc1 (some centres undefined), COc1c(C2=CCN(CCCCNC(=O)c3ccc(-c4ccc(C#N)cc4)cc3)CC2)c(C)cc2c1C(C)(C)CCC2(C)C, Cc1cc(N2CCC(NS(=O)(=O)c3ccccc3)CC2)nc(Nc2cccc(C#N)c2)n1, O=C(Nc1ccc(Cl)cn1)c1sc2ccccc2c1O, Cc1ccc(NC(=O)NC2CCN(CCC(NC(=O)Cc3ccccc3)c3ccc(Cl)c(Cl)c3)CC2)cc1 (centres undefined), Cc1cc(N)c2cc(NC(=O)c3cccc4ccccc34)ccc2n1, Cc1cc(NCCCN2CCCC2=O)n2c(nc3ccccc32)c1C#N, COc1ccc(F)cc1-c1cccc(CNC2CCN(CC3Cn4c(=O)ccc5ccc(F)c3c54)CC2)c1 (centres undefined), NC(=O)C1CCN(Cc2cccc(-c3cccc(-c4nc5ccc(C(F)(F)F)cc5[nH]4)c3)c2)CC1, O=C(/C=C/c1ccc(F)cc1)NC1CCC(CCN2CCc3ccc(-n4cccn4)cc3CC2)CC1 (centres undefined), Cc1cccc2[nH]c(-c3cccc(-c4ccc(C(=O)N5CCCCC5C(C)O)cc4)c3)nc12 (centres undefined), COc1ccc(N2CCN(CCCN3CCN(C(=O)c4ccc(/C=C/c5ccc(Cl)c(Cl)c5)cc4)CC3)CC2)c(OC)c1, C[C@@H](Oc1cc(-n2cnc3ccc(NC(=O)CCN4CCCCC4)cc32)sc1C(N)=O)c1ccccc1Cl
